Laboratory results from the supplement of paper PMC13172266.
Where a name gives a salt, the structure may show the parent alone.

Key:
Test in all cases: cell proliferation relative to vehicle (% of vehicle); higher = less growth inhibition
Details in all cases: 72 h
[1] = tested on: U2932 TK216-resistant clone 2
Procedure, shortened: (§1)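 A targeted inhibitor library of 348 compounds was tested on the ABC-DLBCL line U2932, both parental and two clones made resistant to an ETS-targeting agent by repeated exposure over almost a year. Cells were grown at 37°C and 5% CO2 in medium with 10% FBS, then treated at 500 nM or 50 nM for 72 h. MTT was added for 4 h, stopped with 25% SDS, and absorbance was read on a Cytation 3. Proliferation is reported as percent of proliferating cells relative to vehicle (DMSO).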

[2] = tested on: U2932 TK216-resistant clone 3
Procedure, shortened: as §1

[3] = tested on: U2932 parental
Procedure, shortened: as §1

COc1nc(OCc2cccc(-c3ccccc3)c2C)ccc1CNCCNC(C)=O [PD-1/PD-L1 inhibitor 2]
cell proliferation ([1]; 50 nM): 95.9
cell proliferation ([1]; 500 nM): 89
cell proliferation ([2]; 50 nM): 94.4
cell proliferation ([2]; 500 nM): 82.7
cell proliferation ([3]; 50 nM): 104
cell proliferation ([3]; 500 nM): 91.5

C[C@]12CC[C@@H]3c4ccc(O)cc4C[C@@H](CCCCCCCCC[S+]([O-])CCCC(F)(F)C(F)(F)F)[C@H]3[C@@H]1CC[C@@H]2O (stereo partly drawn) [Fulvestrant]
cell proliferation ([1]; 50 nM): 98.2
cell proliferation ([1]; 500 nM): 101
cell proliferation ([2]; 50 nM): 103
cell proliferation ([2]; 500 nM): 104
cell proliferation ([3]; 50 nM): 98.8
cell proliferation ([3]; 500 nM): 93.9

C[C@@H](Nc1cc(F)cc(F)c1)c1cc(C(=O)N(C)C)cc2c(=O)cc(N3CCOCC3)oc12
cell proliferation ([1]; 50 nM): 111
cell proliferation ([1]; 500 nM): 83.1
cell proliferation ([2]; 50 nM): 99.4
cell proliferation ([2]; 500 nM): 84.5
cell proliferation ([3]; 50 nM): 99.9
cell proliferation ([3]; 500 nM): 90.3

Cc1c(NC(=O)OC[C@@H]2COCCN2)cn2ncnc(Nc3ccc4c(cnn4Cc4cccc(F)c4)c3)c12
cell proliferation ([1]; 50 nM): 100
cell proliferation ([1]; 500 nM): 80.4
cell proliferation ([2]; 50 nM): 98.1
cell proliferation ([2]; 500 nM): 71.9
cell proliferation ([3]; 50 nM): 97.2
cell proliferation ([3]; 500 nM): 81.6

Cc1nc(-c2ccc(OCC(C)C)c(C#N)c2)sc1C(=O)O [Febuxostat]
cell proliferation ([1]; 50 nM): 101
cell proliferation ([1]; 500 nM): 110
cell proliferation ([2]; 50 nM): 106
cell proliferation ([2]; 500 nM): 104
cell proliferation ([3]; 50 nM): 102
cell proliferation ([3]; 500 nM): 103

CC[C@@]1(O)C(=O)OCc2c1cc1n(c2=O)Cc2cc3c(CN(C)C)c(O)ccc3nc2-1 [Topotecan HCl]
cell proliferation ([1]; 50 nM): 9.75
cell proliferation ([1]; 500 nM): 5
cell proliferation ([2]; 50 nM): 12.8
cell proliferation ([2]; 500 nM): 5.92
cell proliferation ([3]; 50 nM): 11.1
cell proliferation ([3]; 500 nM): 2.71

COc1cc2nccc(Oc3ccc(NC(=O)C4(C(=O)Nc5ccc(F)cc5)CC4)cc3)c2cc1OC
cell proliferation ([1]; 50 nM): 102
cell proliferation ([1]; 500 nM): 98
cell proliferation ([2]; 50 nM): 100
cell proliferation ([2]; 500 nM): 106
cell proliferation ([3]; 50 nM): 95.4
cell proliferation ([3]; 500 nM): 99.2

CC(C)C(=O)Nc1ccc([N+](=O)[O-])c(C(F)(F)F)c1 [Flutamide]
cell proliferation ([1]; 50 nM): 90.7
cell proliferation ([1]; 500 nM): 87.2
cell proliferation ([2]; 50 nM): 97.2
cell proliferation ([2]; 500 nM): 98.3
cell proliferation ([3]; 50 nM): 89.3
cell proliferation ([3]; 500 nM): 87.6

COc1ccc(S(=O)(=O)N(C(C)=O)c2ccccc2/C=C/c2cc[n+]([O-])cc2)cc1
cell proliferation ([1]; 50 nM): 103
cell proliferation ([1]; 500 nM): 12.6
cell proliferation ([2]; 50 nM): 99.5
cell proliferation ([2]; 500 nM): 13.2
cell proliferation ([3]; 50 nM): 88.7
cell proliferation ([3]; 500 nM): 11.3

O=C(O)C(Cc1c[nH]c2ccccc12)N1C(=O)c2ccccc2C1=O (stereo not drawn)
cell proliferation ([1]; 50 nM): 97.2
cell proliferation ([1]; 500 nM): 102
cell proliferation ([2]; 50 nM): 99.2
cell proliferation ([2]; 500 nM): 98
cell proliferation ([3]; 50 nM): 100
cell proliferation ([3]; 500 nM): 96.1

COc1cc(Nc2ncc(F)c(Nc3ccc4c(n3)NC(=O)C(C)(C)O4)n2)cc(OC)c1OC [R406 (free base)]
cell proliferation ([1]; 50 nM): 98
cell proliferation ([1]; 500 nM): 87.2
cell proliferation ([2]; 50 nM): 103
cell proliferation ([2]; 500 nM): 98.3
cell proliferation ([3]; 50 nM): 94.8
cell proliferation ([3]; 500 nM): 92.8

COc1ccc(-c2ccc3ncc4c(c3c2)n(-c2ccc(N3CCNCC3)c(C(F)(F)F)c2)c(=O)n4C)cn1
cell proliferation ([1]; 50 nM): 15.8
cell proliferation ([1]; 500 nM): -0.777
cell proliferation ([2]; 50 nM): 30.9
cell proliferation ([2]; 500 nM): 0.399
cell proliferation ([3]; 50 nM): 19.7
cell proliferation ([3]; 500 nM): 1.95

COc1ccc(-n2c(SCCCN3C(=O)c4cccc5cccc(c45)C3=O)nnc2-c2ccncc2)cc1
cell proliferation ([1]; 50 nM): 106
cell proliferation ([1]; 500 nM): 97.3
cell proliferation ([2]; 50 nM): 104
cell proliferation ([2]; 500 nM): 99.4
cell proliferation ([3]; 50 nM): 94.3
cell proliferation ([3]; 500 nM): 94.5

CO[C@@]12[C@H](COC(N)=O)C3=C(C(=O)C(C)=C(N)C3=O)N1C[C@@H]1N[C@@H]12 [Mitomycin C]
cell proliferation ([1]; 50 nM): 94.8
cell proliferation ([1]; 500 nM): 13.8
cell proliferation ([2]; 50 nM): 96.6
cell proliferation ([2]; 500 nM): 26.4
cell proliferation ([3]; 50 nM): 91.3
cell proliferation ([3]; 500 nM): 35.8

CN[C@@H](C)C(=O)N[C@H](C(=O)N1CCC[C@H]1C(=O)Nc1snnc1-c1ccccc1)C1CCCCC1
cell proliferation ([1]; 50 nM): 102
cell proliferation ([1]; 500 nM): 111
cell proliferation ([2]; 50 nM): 97.2
cell proliferation ([2]; 500 nM): 107
cell proliferation ([3]; 50 nM): 95
cell proliferation ([3]; 500 nM): 103

COc1cc2c(Oc3ccc4[nH]c(C)cc4c3F)ncnc2cc1OCCCN1CCCC1 [Cediranib (AZD2171)]
cell proliferation ([1]; 50 nM): 105
cell proliferation ([1]; 500 nM): 92.6
cell proliferation ([2]; 50 nM): 99.8
cell proliferation ([2]; 500 nM): 83
cell proliferation ([3]; 50 nM): 96.7
cell proliferation ([3]; 500 nM): 90.4

CC(C)C[C@H](NC(=O)[C@H](CCc1ccccc1)NC(=O)CN1CCOCC1)C(=O)N[C@@H](Cc1ccccc1)C(=O)N[C@@H](CC(C)C)C(=O)[C@@]1(C)CO1 [Carfilzomib (PR-171)]
cell proliferation ([1]; 50 nM): -2.48
cell proliferation ([1]; 500 nM): -4.13
cell proliferation ([2]; 50 nM): -2.24
cell proliferation ([2]; 500 nM): -4.17
cell proliferation ([3]; 50 nM): -1.34
cell proliferation ([3]; 500 nM): -1.99

NC(=O)NO [Hydroxyurea]
cell proliferation ([1]; 50 nM): 103
cell proliferation ([1]; 500 nM): 94.7
cell proliferation ([2]; 50 nM): 102
cell proliferation ([2]; 500 nM): 103
cell proliferation ([3]; 50 nM): 92.2
cell proliferation ([3]; 500 nM): 97.8

C[C@@H]1CN(CC(=O)Nc2ccc3c(c2)Cc2cccc(-c4cc(=O)cc(N5CCOCC5)o4)c2S3)C[C@H](C)O1
cell proliferation ([1]; 50 nM): 102
cell proliferation ([1]; 500 nM): 101
cell proliferation ([2]; 50 nM): 103
cell proliferation ([2]; 500 nM): 97
cell proliferation ([3]; 50 nM): 105
cell proliferation ([3]; 500 nM): 111

CC(C)c1cc(-c2n[nH]c(=O)n2-c2ccc3c(ccn3C)c2)c(O)cc1O [Ganetespib (STA-9090)]
cell proliferation ([1]; 50 nM): 6.02
cell proliferation ([1]; 500 nM): 4.07
cell proliferation ([2]; 50 nM): 23.7
cell proliferation ([2]; 500 nM): 19.8
cell proliferation ([3]; 50 nM): 4.55
cell proliferation ([3]; 500 nM): 5.59

O=C1c2c(O)ccc(O)c2C(=O)c2c(NCCNCCO)ccc(NCCNCCO)c21 [Mitoxantrone]
cell proliferation ([1]; 50 nM): 12
cell proliferation ([1]; 500 nM): 5.19
cell proliferation ([2]; 50 nM): 16
cell proliferation ([2]; 500 nM): 15
cell proliferation ([3]; 50 nM): 18.8
cell proliferation ([3]; 500 nM): 8.11

CC1(C)CC[C@]2(NC(=O)C(C)(F)F)CC[C@]3(C)[C@H](C(=O)C=C4[C@@]5(C)C=C(C#N)C(=O)C(C)(C)[C@@H]5CC[C@]43C)[C@@H]2C1 [Omaveloxolone (RTA-408)]
cell proliferation ([1]; 50 nM): 95.5
cell proliferation ([1]; 500 nM): 10
cell proliferation ([2]; 50 nM): 103
cell proliferation ([2]; 500 nM): 23.8
cell proliferation ([3]; 50 nM): 93.8
cell proliferation ([3]; 500 nM): 14.7

CO[C@H]1C[C@@H]2CC[C@@H](C)[C@@](O)(O2)C(=O)C(=O)N2CCCC[C@H]2C(=O)O[C@H]([C@H](C)C[C@@H]2CC[C@@H](OC(=O)C(C)(CO)CO)[C@H](OC)C2)CC(=O)[C@H](C)/C=C(\C)[C@@H](O)[C@@H](OC)C(=O)[C@H](C)C[C@H](C)/C=C/C=C/C=C/1C
cell proliferation ([1]; 50 nM): 68.3
cell proliferation ([1]; 500 nM): 64.8
cell proliferation ([2]; 50 nM): 65
cell proliferation ([2]; 500 nM): 65.1
cell proliferation ([3]; 50 nM): 59.6
cell proliferation ([3]; 500 nM): 58.9
